Bioassay records from PubChem BioAssay.
USP7 block: blocks human USP7 ubiquitin-rhodamine cleavage | purified USP7, Ub-rhodamine cleavage fluorescence | inhibition, % at 20 µM | hit rate 0.3% among 47,000 | Q93009
USP10 inh: blocks human USP10 ubiquitin-rhodamine cleavage. Q14694. purified USP10, Ub-rhodamine fluorescence, 60 min. inhibition, % at 20 µM. hit rate 1.1% among 47,000
UCHL1 block: inhibitors of human UCHL1 deubiquitinase; purified UCHL1, Ub-rhodamine cleavage fluorescence; inhibition, % at 20 µM; hit rate 0.2% among 47,000
Target sequence (P09936 whole entry, looked up): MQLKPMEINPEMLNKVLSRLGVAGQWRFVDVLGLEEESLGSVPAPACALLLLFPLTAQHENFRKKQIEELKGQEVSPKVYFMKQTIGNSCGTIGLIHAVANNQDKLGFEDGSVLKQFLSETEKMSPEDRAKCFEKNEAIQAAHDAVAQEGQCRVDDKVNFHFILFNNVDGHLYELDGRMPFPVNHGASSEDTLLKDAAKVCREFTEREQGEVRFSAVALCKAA
USP8 block: inhibitors of human USP8 deubiquitinase. P40818. purified USP8, Ub-rhodamine cleavage fluorescence, 30 min. inhibition, % at 20 µM. hit rate 4.2% among 47,000. AID 1645853
The depositor's hits bear a star. Rows were chosen to be rich in hits. Some 4.6% of all compounds tested hit in one or more screens of this group. No stated cut-off is given here; in the data, active means inhibition above about 30%; inactive means the rest.

SMILES	USP7 block	USP10 inh	UCHL1 block	USP8 block
O=C(Cc1nnc2c(-c3nc(C4CC4)no3)cccn12)N1CCCCCC1	-5	-3	-5	43*
O=C(COC(=O)C(Cc1c[nH]c2ccccc12)NC(=O)c1ccccc1Cl)Nc1ccc([N+](=O)[O-])cc1C(F)(F)F (configuration not stated)	12	32*	1	57*
COc1ccc2c(c1)C[C@@H](c1cccnc1)N[C@H]2c1cccnc1	-1	-1	1	41*
COc1cc(NC(=O)Cc2ccccc2)ccc1NC(=O)c1cc2ccccc2o1	10	34*	4	8
COc1ccc(CNC(=O)c2nnc(C(=O)Nc3ccc(F)cc3)s2)cc1	9	17	2	21
Cc1cc(C(=O)N2CCC(Nc3ncnc4c3CCC4)C2)nn1C (configuration not stated)	-1	1	2	17
COCCCNC(=O)c1ccc(Cn2c(=O)c3ccccc3n(CC(=O)Nc3ccc4c(c3)OCCO4)c2=O)cc1	7	29	4	32*
O=C(c1cc(S(=O)(=O)Nc2ccc(Cl)cc2)ccc1Cl)N1CCCc2ccccc21	-20	36*	5	-24
CCc1nnc2c(N3CCN(C4CCCCC4)CC3)nc3ccccc3n12	0	-8	1	-74
COC[C@H]1CCCN1C(=O)CC[C@H]1CNC(=O)[C@@H]2[C@@H](CCN2Cc2csnn2)N1C	-5	3	6	31*
Cc1nc(C(=O)NC2(O)C(=O)c3ccccc3C2=O)cs1	-94	27	29	72*
Cc1nc(-n2cccc2)sc1C(=O)NC1CCCC1	-4	-1	-2	-13
O=S(=O)(NCc1cc(F)cc(F)c1)c1c[nH]c2ncccc12	5	2	0	11
O=c1c2[nH]c3ccccc3c2ncn1CCC1=CCCCC1	6	16	2	-18
Cc1cc(NC(=O)Cn2c(=O)n(CC3CCC(C(=O)NCCc4ccccc4)CC3)c(=O)c3ccccc32)n[nH]1 (configuration not stated)	14	15	1	37*
CCCN1CCC2(Cc3ccccc3CN(C(=O)c3ccccc3)C2)C1 (configuration not stated)	-2	-5	0	15
Cc1cc(C)n2nc(C(=O)Nc3ccccc3Oc3ccccc3)nc2n1	8	-2	3	-10
Cc1cccc(NC(=O)CN2CCn3c(cnc3C(F)(F)F)C2=O)c1	3	5	0	-5
Cc1cc2nccc(C3CCN(C(=O)COc4cccnc4)CC3)n2n1	-99	-12	-34	49*
CCn1c(CCNC(=O)c2ccccc2)nc2ccccc21	0	-2	0	-4
O=C(NC1(O)C(=O)c2ccccc2C1=O)c1ccc(-c2csnn2)cc1	-45	6	19	93*
Cc1nn(-c2ccc(Cl)cc2)c2[nH]c(=O)c(CNCc3cccs3)cc12	4	6	-4	77*
COc1ccc(Cl)cc1NC(=O)c1nc(-c2cn(-c3ccccc3)nn2)no1	-9	32*	9	99*
N#Cc1ccccc1Cn1c(=O)n(CCC(=O)N2CC=C(c3ccccc3)CC2)c(=O)c2ccccc21	2	10	4	12
COc1c(O)cc(CC(=O)O)c(C(C)=O)c1O	-29	14	50*	21
SMILES	USP7 block	USP10 inh	UCHL1 block	USP8 block
O=C(NCc1ccccc1)c1c(O)c2cccnc2n(-c2ccccc2)c1=O	2	5	0	2
O=C(CCCCn1c(=O)c2ccccc2n(CC(=O)NCCC2=CCCCC2)c1=O)NCc1ccco1	-24	0	0	42*
COc1cc2c(=O)n(CCC(=O)NCc3ccco3)c(=O)n(CC(=O)Nc3c(C)cccc3C)c2cc1OC	9	-3	8	38*
N#Cc1ccccc1NC(=O)c1ccc(Cl)c(S(=O)(=O)N2CCCCCC2)c1	6	9	6	1
COc1ccc(Oc2nc(F)c(Cl)c3c2N(CC2CCCO2)CCS3(=O)=O)cc1 (configuration not stated)	-25	5	6	69*
Cc1cc(C(=O)COC(=O)c2ccc(C(C)(C)C)cc2)c(C)n1Cc1ccc2c(c1)OCO2	3	0	0	34*
Cc1ccc(-c2csc(-n3ncc(C(=O)N4CCN(C(=O)Nc5cccc6ccccc56)C(C)C4)c3C(C)C)n2)cc1 (configuration not stated)	-32	-18	20	80*
Cc1ccc(C(=O)N2CCc3cc(-c4nc(NC(=O)CN5CCCC5)sc4C)ccc32)cc1	-69	2	-1	-1
N#Cc1ccc(NC(=O)Nc2cccn(Cc3ccccc3Br)c2=O)cc1	-49	51*	24	90*
CC(=O)N[C@@]12CN(C)CC[C@@H]1[C@@H](c1ccccc1)N(CC(=O)Nc1cccc(C)c1C)C2	-12	-2	-8	-24
O=C(NCc1ccc(Cl)cc1)c1cc2c(s1)-c1ccccc1OC2	14	44*	3	74*
Cc1cccc(NC(=O)Cc2nnc3c(-c4nc(C5CC5)no4)cccn23)c1	4	2	1	83*
O=C(CCCc1nnc2c(=O)n(-c3cccc(F)c3)ccn12)Nc1ccccc1	19	16	9	47*
COc1ccc(OCC(=O)NCCC2=CCCCC2)c([N+](=O)[O-])c1	-24	2	5	-96
Cc1nn(-c2nc3ccccc3[nH]2)c2c1C(c1ccccc1Cl)CC(=O)N2 (configuration not stated)	6	10	-5	51*
COc1ccc(NC(=O)CC(=O)c2ccc([N+](=O)[O-])cc2)cc1S(=O)(=O)Nc1ccc(Cl)cc1	18	49*	4	58*
CC(C)N1CCc2c(sc(NC(=O)CSc3ccccc3)c2C(N)=O)C1	0	-10	0	-25
CCn1cc2c(n1)c(=O)n(Cc1ccccc1)c(=O)n2CC(=O)Nc1ccc(C)cc1C	30*	30*	4	93*
COc1ccc(N2CCN(C(=O)c3cncc(NS(=O)(=O)c4ccc(F)cc4)c3)CC2)cc1	-2	-2	2	42*
Cc1nc2c(c(=O)c3ccccc3n2C)c(=O)n1Cc1ccco1	-12	-7	-1	-10
Cc1noc2nc(C)n(CC(=O)NCc3ccccc3F)c(=O)c12	-3	0	-15	0
COc1ccc(CC(=O)N2CCc3cc(OC)c(OC)cc3C2COc2ccc([N+](=O)[O-])cc2)cc1 (configuration not stated)	-68	6	4	-23
Cc1cccc(CN2C(=O)N(c3cccc(F)c3)c3ncccc3S2(=O)=O)c1	-1	-2	0	-3
O=C(COc1ccc(Cl)cc1)Nc1noc(-c2cccs2)n1	21	12	8	85*
Cn1c(=O)n(CC(=O)Nc2ccc(F)c(Cl)c2)c(=O)c2ccccc21	6	12	0	16
CCOC(=O)[C@@H](NS(=O)(=O)c1ccc(F)c(Cl)c1)C(C)C	-4	0	-5	-13
CCOC(=O)c1cc2c(ccn2C)n1CC(=O)N1CCCCC1	-4	-4	-2	15
O=C(CNCc1cccc(Cl)c1)N1CCc2ccccc2C1	-8	-1	3	72*
